# Results: PubChem BioAssay (NCI)
# This is part of a sample that, as a whole, favours compounds with a hit. Of some 83,000 tested, about 20% had one in any assay.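 Single-concentration screen, 48 h exposure, 96-well plates. Endpoint: percent growth. Below 10 = active.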 A number with no mark means an inactive call. Activity calls are given as the source filed them.
# Legend:
# Assay in all cases: NCI-60 one-dose screen, 48 h (100 = growth as untreated, 0 = no growth, -100 = all killed)
# Conditions in all cases: 10 µM
# [1] = test system: EKVX NSCLC
# [2] = test system: SN12C renal
# [3] = test system: UO-31 renal
# [4] = test system: TK-10 renal
# [5] = test system: ACHN renal
# [6] = test system: CAKI-1 renal
# [7] = test system: A498 renal
# [8] = test system: CCRF-CEM leukemia
# [9] = test system: MOLT-4 leukemia
# [10] = test system: SR leukemia
# [11] = test system: RPMI-8226 leukemia
# [12] = test system: OVCAR-8 ovarian
# [13] = test system: OVCAR-5 ovarian
# [14] = test system: OVCAR-4 ovarian
# [15] = test system: SK-OV-3 ovarian
# [16] = test system: IGROV1 ovarian
# [17] = test system: OVCAR-3 ovarian
# [18] = test system: HS 578T breast
# [19] = test system: NCI/ADR-RES ovarian
# [20] = test system: T-47D breast
SMILES,growth [1],growth [2],growth [3],growth [4],growth [5],growth [6],growth [7],growth [8],growth [9],growth [10],growth [11],growth [12],growth [13],growth [14],growth [15] [%],growth [16],growth [17],growth [18],growth [19],growth [20]
O=C(Nc1ccncc1)C(=O)c1cn(S(=O)(=O)c2cccc(Cl)c2)c2ccccc12,52.3%,75.5%,57.7%,87.6%,82.8%,63.8%,69.4%,72.4%,53.1%,12%,47.2%,76.2%,107%,74.8%,96.6,52.7%,45.7%,86.8%,43.6%,70%
CCCCCC(=O)c1ccc(OCCCN2CCN(C(=O)OCC)CC2)cc1,83.4%,94.8%,77.4%,101%,96.1%,95.2%,95.5%,21.1%,78.6%,84.4%,48.6%,104%,86%,85.1%,104,112%,104%,102%,83.3%,88.1%
Cc1occc1-c1nnc(SCC(=O)c2ccc(NC(=O)CC(C)C)cc2)o1,103%,107%,93.7%,123%,109%,84.1%,118%,93.4%,100%,7.85% (active),77.7%,57%,105%,122%,121,69.1%,104%,119%,104%,102%
COc1ccc(/C=C/C(=O)Nc2ccc(-c3nc4ccc(F)cc4s3)cc2)cc1,85.3%,93.8%,84.2%,104%,107%,95.5%,105%,81.3%,71.8%,80.8%,75.4%,103%,112%,83.2%,114,104%,113%,111%,111%,91%
CCN(CC)CCOc1nc2cc(OC)c(OC)cc2c2c1-c1ccc(OC)cc1C2=O,98.6%,80.7%,47.7%,105%,56%,35.7%,96.6%,22.4%,9.28% (active),-29.6% (active),49.2%,52.9%,111%,61.5%,77.3,60.4%,80%,89.6%,64.4%,107%
O=C(Nc1ccc(Cl)c(Cl)c1)Nc1c(Oc2ccc(Cl)c(Cl)c2)ccc(Cl)c1S(=O)(=O)O,38.2%,36.4%,21.2%,25.3%,61.2%,12.1%,-13.3% (active),13.5%,25%,1.34% (active),14.9%,27.7%,53.7%,65.6%,22.4,30.4%,-9.85% (active),-5.79% (active),2.06% (active),51.4%
Cc1cc2ccccc2nc1-c1ccccc1F,107%,110%,97.3%,130%,112%,99%,96.2%,96.9%,111%,110%,101%,102%,106%,117%,96.4,129%,105%,106%,112%,
CC[C@H]1CCC/C=C/[C@@H]2C[C@H](O)C[C@H]2[C@H](O)/C=C/C(=O)O1,-1.36% (active),3.46% (active),-9.94% (active),-48% (active),0.373% (active),-0.599% (active),-45.3% (active),7.71% (active),0.81% (active),2.29% (active),-3.82% (active),0.0361% (active),7.93% (active),29%,21.3,-2.68% (active),-58.5% (active),13.7%,2.15% (active),-81.1% (active)
CC(=O)/C(=C/c1ccccc1)C(=O)CC(C)C,99.6%,108%,83.1%,84.2%,84.7%,100%,96.1%,9% (active),34.1%,1.48% (active),18.4%,75.2%,93.9%,103%,106,98.8%,75.1%,89.6%,93.5%,107%
CCN(CC)CCC(CNc1c(C)cnc2cc(Cl)ccc12)c1ccc(Cl)cc1 (centres undefined),70.8%,56.7%,41.8%,89.6%,44.8%,60.1%,19.8%,42%,39.5%,-10.8% (active),44%,61.8%,54.6%,56.6%,81.7,46.4%,70.8%,70.1%,59%,59.6%
CCN(CC)CCOc1nc2ccccc2c2c1-c1ccc(OC)cc1C2=O,16%,18.1%,-53.3% (active),-1.29% (active),-6.81% (active),-28.6% (active),39.9%,4.01% (active),-2.16% (active),-8.96% (active),-14.3% (active),6.78% (active),25.8%,6.09% (active),43.5,-37.9% (active),-18.6% (active),1.77% (active),-12.8% (active),47.1%
CCN1CCC(CCOC)(CN2c3ccccc3Sc3ccc(Cl)cc32)C1 (centres undefined),56.7%,59.7%,8.09% (active),64.1%,47.2%,46.6%,56.6%,30.5%,22.5%,40.4%,47.4%,73.7%,54.4%,46.3%,78.7,30.7%,64.8%,51.5%,75.8%,70.5%
CCN(CC)CCN1CC(=O)Nc2cc(Cl)ccc21,101%,103%,82%,114%,104%,90.7%,87.6%,101%,105%,114%,109%,108%,102%,103%,110,99.9%,109%,94.4%,94.2%,107%
COc1ccc(-c2nc3ncccn3c2-c2nnc(-c3ccc(F)cc3)o2)cc1,96%,91%,79.2%,113%,97.6%,100%,81%,94.4%,97.1%,108%,95.9%,92.4%,98.1%,96.6%,107,110%,103%,96%,93.7%,98.2%
CC(=O)c1cc(Cl)ccc1O,108%,110%,78.3%,98.9%,99.8%,107%,100%,100%,101%,104%,105%,109%,94.3%,120%,111,116%,102%,104%,104%,99.7%
Clc1ccc(-c2cn(-c3ccccc3)c(-c3ccccc3)n2)c(Cl)c1,50.5%,12.2%,-66.9% (active),-82.9% (active),-100% (active),-22.8% (active),-28.3% (active),34.8%,6.15% (active),-51.6% (active),16%,9.55% (active),16.4%,-100% (active),25.1,-26.3% (active),-84% (active),-20.3% (active),13.6%,-17.6% (active)
